Data on twelve compounds can be found in PubChem BioAssay (NCATS).

For test [1], the system named is CRL-7250. Put plainly: Cytotoxic Profiling of Annotated Libraries Using Quantitative High-Throughput Screening (AID 1296008). The note with it: Five cell lines viability, CellTiter-Glo ATP luminescence, 48-72 h; max response: hits give low values. Summed up: (§1)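 Compounds were pin-transferred onto cells and incubated 48 or 72 hr at 37 degree Celsius, 95% humidity. CellTiter-Glo was added, plates sat 10 min at room temperature, then ATP-coupled luminescence was imaged as the viability read-out.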

For test [2], the system named is HEK293. The description is as above. Conditions: Five cell lines viability, CellTiter-Glo ATP luminescence, 48-72 h; max response: hits give low values. An outline of the steps: as §1
Test [3] concerns HaCat. The test is described as above. Conditions: Five cell lines viability, CellTiter-Glo ATP luminescence, 48-72 h; max response: hits give low values. An outline of the steps:
as §1
(ATP-based viability assays read luminescence as a measure of living cells.)

Test [4] concerns KB-3-1. Described as above. Conditions: Five cell lines viability, CellTiter-Glo ATP luminescence, 48-72 h; max response: hits give low values. Summed up: as §1
Test [5] has as its system NIH3T3. The description is as above. The note with it: Five cell lines viability, CellTiter-Glo ATP luminescence, 48-72 h; max response: hits give low values. An outline of the steps:
as §1

Test [6] concerns MCC-13. The experiment in a line: qHTS assay to identify novel small-molecules to repurpose for Merkel cell carcinoma treatment (AID 1296009). Conditions: MCC and control cell lines, CellTiter-Glo viability, 72 h; series mostly up to 46 µM. An outline of the steps: (§2)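 Cells exposed to NPC (8-point) and MIPE (11-point) compound dilutions for 72 hr at 37 degree celsius; viability read by CellTiter-Glo luminescence, normalized to no-cell and DMSO in-plate controls.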
For orientation: qHTS replaces the single test concentration by a dilution series.

Test [7] has as its system MCC-26. The description is as above. The note with it: MCC and control cell lines, CellTiter-Glo viability, 72 h; series mostly up to 46 µM. Summed up:
as §2

Test [8] concerns MKL-1. Described as above. The note with it: MCC and control cell lines, CellTiter-Glo viability, 72 h; series mostly up to 46 µM. Summed up: as §2
In test [9] the test system is MKL-2. The test is described as above. Conditions: MCC and control cell lines, CellTiter-Glo viability, 72 h; series mostly up to 46 µM. Summed up: as §2
For test [10], the system named is UISO. Described as above. Conditions: MCC and control cell lines, CellTiter-Glo viability, 72 h; series mostly up to 46 µM. Summed up: as §2
In test [11] the test system is HACAT. Described as above. The note with it: MCC and control cell lines, CellTiter-Glo viability, 72 h; series mostly up to 44.8 µM. Summed up: as §2
Test [12] has as its system NIH3T3. Described as above. Conditions: MCC and control cell lines, CellTiter-Glo viability, 72 h; at 44.8 µM (top of the series) unless noted. An outline of the steps:
as §2

Values joined by “and” are separate entries in the source; they are usually repeats but may differ in a detail not shown here. Equal entries are not always repeated. Results filed as inconclusive are left out. Unmarked numbers belong to inactive results. Active and inactive are the calls of the source. Calls follow the shape of the dose curve; as a rule, active = well fitted inhibition curve with a large enough effect; inconclusive = small, poorly fitted or top-dose-only effect; inactive = flat fitted curve, though single readings scatter.
% is scaled to controls: 0 for no effect and ±100 for the full control effect; potency is read from the fitted curve at half-maximal effect.
Also: nearly all actives have a fitted effect of over 60% in size.

As for `Nc1cc(C(F)(F)F)c(-c2cc(N3CCOCC3)nc(N3CCOCC3)n2)cn1`, the Potency was 2.06 µM (active) in test [1]; 935 nM (active) and 2.31 µM (active) in [2]; 1.18 µM (active) and 1.64 µM (active) in test [3]; 743 nM (active) and 1.46 µM (active) in [4]; 1.05 µM (active) and 2.59 µM (active) in test [5]; 2960 nM (active) in [6]. For the same compound, the values for the Potency in test [7], in test [8] and in test [10] were 2350 nM (active), 1660 nM (active) and 1660 nM (active), respectively. For the same compound, the Potency result in test [9] is “inactive”.

Consider `CC(=O)OCCN1C(=O)c2c(C)nc3ccc(S(=O)(=O)N4CCOCC4)cc3c2C1=O`, for which the max response in [1] was -12.8%; in test [2], -2.2%; in [3], 1.24%; in test [5], 2.81%. Moreover, the result in test [4] was inactive. For the same compound, the Potency result in test [6], in test [7], in test [8], in [9] and in test [10] was “inactive” in each case.

With `Nc1nc(-c2nn(Cc3ccccc3F)c3ncccc23)nc(N)c1N1CCOCC1`, the max response in [1] was -1.46%; in [2], -2.05%; in [3], -22.5%; in test [4], 6.89%; in [5], -10.6%. The Potency result in [6], in test [7], in test [8], in [9] and in test [10] was “inactive” throughout.

Regarding `Cc1[nH]nc2ccc(-c3cncc(OC[C@@H](N)Cc4ccccc4)c3)cc12`, the Potency is 2.64 µM (active) and 5.8 µM (active) in [1]; 209 nM (active) and 651 nM (active) in test [2]; 1.32 µM (active) and 411 nM (active) in test [3]; 0.332 µM (active) in test [4]; 3.72 µM (active) and 7.31 µM (active) in test [5]; 4180 nM (active) in test [6]. The Potency was 6620 nM (active) in test [7], 1870 nM (active) in [8], 1660 nM (active) in test [9] and 833 nM (active) in [10].

On to `CC(=O)Nc1nc(C)c(-c2ccc(Cl)c(S(=O)(=O)NCCO)c2)s1`, for which the Potency was 1.66 µM (active) and 13 µM (active) in test [1]; 4.18 µM (active) and 11.6 µM (active) in test [2]; 6.51 µM (active) in [3]; 9.35 µM (active) in test [4]; 3.32 µM (active) and 2.59 µM (active) in [5].

Regarding `Cc1nc(N)ncc1-c1nc(N2CCOCC2)c2sc(C(C)(C)O)cc2n1`, the Potency in test [1] is 2.59 µM (active); in test [2], 1.18 µM (active) and 1.3 µM (active); in [3], 41.8 nM (active) and 130 nM (active); in test [4], 3.66 µM (active); in [5] it was 1.87 µM (active) and 920 nM (active). For the same compound, the Potency result in test [6] was “inactive”.

As for `COc1cc(C(C)C)c2c(c1)S(=O)(=O)N(COc1cc(=O)n3cccc(OCCN4CCCCC4)c3n1)C2=O`, the max response in test [1] is -9.13%; in test [2] it was -21.7%. For the same compound, the compound was classed as inactive in test [3], in [4], in test [5] and in test [12]. In addition, the Potency result in test [11], in test [6], in [7], in test [8], in test [9] and in test [10] was “inactive” in each case.

On to `Cc1cc(Nc2cc(N3CCN(C)CC3)nc(C=Cc3ccccc3)n2)n[nH]1`, for which the Potency in test [1] was 5.4 µM (active); in test [2] it was 7.62 µM (active); in test [3], 2.7 µM (active); in test [4] it was 3.03 µM (active); in [5], 6.05 µM (active); in test [6], 9590 nM (active). In addition, the Potency in [7] is 9590 nM (active).

`CC[C@@]1(O)C(=O)OCc2c1cc1n(c2=O)Cc2cc3cc(O)ccc3nc2-1`: the Potency is 1.3 µM (active) and 1.48 µM (active) in [1]; 73.1 nM (active) and 148 nM (active) in [2]; 116 nM (active) and 743 nM (active) in test [3]; 517 nM (active) and 1.05 µM (active) in test [4]; 1.46 µM (active) and 662 nM (active) in test [5]; 118 nM (active) in [6]. Also, the Potency in test [7] was 132 nM (active); in test [8] it was 37.2 nM (active); in test [9], 264 nM (active); in test [10], 74.3 nM (active).

Take `CC(C)Nc1cc(C(F)(F)F)cc2nc(NC(=O)c3cccnc3)nn12`: the max response in test [1] is -10.3% and 1%; in test [2], -16.8%; in test [3], -1.8%; in [5], 3.06% and -1.67%. Also, in test [4], the result was inactive. Also, the Potency result in [6], in [7], in test [8], in [9] and in test [10] was “inactive” throughout.

As to `CCc1c2c(nc3ccc(O)cc13)-c1cc3c(c(=O)n1C2)COC(=O)[C@]3(O)CC`, the Potency in test [1] is 651 nM (active) and 2.64 µM (active); in test [2], 14.6 nM (active) and 16.6 nM (active); in test [3], 58 nM (active) and 105 nM (active); in test [4], 291 nM (active) and 235 nM (active); in test [5], 0.731 µM (active); in test [6] it was 29.6 nM (active). Besides, the Potency in [7] was 37.2 nM (active); in [8] it was 11.8 nM (active); in test [9] it was 41.8 nM (active); in [10], 20.9 nM (active).

`CC(C)(C)c1cc(NC(=O)Nc2ccc(-c3cn4c(n3)sc3cc(OCCN5CCOCC5)ccc34)cc2)no1`: the max response is -10.2% and -19.2% in test [1]; 4.76% and -14.7% in [4]; -25.4% in test [5]. In addition, the Potency in test [2] was 1.18 µM (active) and 5.8 µM (active). Also, the call in test [3], in test [5] and in [12] was inactive. Moreover, the Potency entry in test [11], in test [6], in [7], in test [8], in [9] and in test [10] was “inactive” each time.
